Measured values taken from PubChem BioAssay (NCI).
Compounds without any hit were thinned out: in the full panel of roughly 79,000, 15% have a hit. Rule as the data show it: active = growth inhibition above about 70%; inactive = the rest.

Tests used:
[1] = NCI Yeast Anticancer Drug Screen. Data for the rad50 strain (AID 155);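 also: 0% = growth of vehicle-only cultures of the same strain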; settings: S. cerevisiae rad50 strain growth inhibition; at 50.0 µM; stronger effect = higher value
Procedure, shortened: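 Yeast carrying a defined DNA repair defect were exposed to test compounds, and growth was compared with vehicle-treated controls to give percent inhibition.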

[2] = NCI Yeast Anticancer Drug Screen. Data for the mec2-1 strain (AID 157); settings: S. cerevisiae mec2-1 strain, at 50.0 µM, stronger effect = higher value
Procedure, shortened: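 Yeast mec2-1 mutant treated with compound. Readout: growth inhibition vs vehicle controls.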

[3] = NCI Yeast Anticancer Drug Screen. Data for the sgs1 mgt1 strain (AID 161);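 also: 0% = growth of cultures given vehicle only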; settings: S. cerevisiae sgs1 mgt1 strain, at 50.0 µM, stronger effect = higher value
Procedure, shortened: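 Read-out: growth inhibition vs vehicle controls. Cells: mutant yeast strain deficient in DNA damage repair.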

[4] = NCI Yeast Anticancer Drug Screen. Data for the cln2 rad14 strain (AID 165);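 also: 0% = growth equal to vehicle treated cultures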; settings: S. cerevisiae cln2 rad14 strain, at 50.0 µM, stronger effect = higher value
Procedure, shortened: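 cln2 rad14 yeast strain; compound exposure; growth inhibition read vs vehicle controls.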

[5] = NCI Yeast Anticancer Drug Screen. Data for the bub3 strain (AID 167); settings: S. cerevisiae bub3 mutant strain, at 50.0 µM, stronger effect = higher value
Procedure, shortened: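 Compounds were applied to a genetically altered yeast strain carrying a cell-cycle control defect. Growth inhibition was scored against vehicle-treated controls.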

[6] = NCI Yeast Anticancer Drug Screen. Data for the mlh1 rad18 strain (AID 175); settings: S. cerevisiae mlh1 rad18 strain growth inhibition; at 50.0 µM; stronger effect = higher value
Procedure, shortened: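 Yeast w/ defined DNA-repair lesions; compound exposure; growth vs vehicle controls → % inhibition.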

Measured: growth inhibition

C[C@@]12C[C@@H](c3ccccc3O1)N1CCCSC1=N2
inactive: [1] 20.2% | [2] -16% | [3] 4.6% | [4] 32.8% | [5] -9.8% | [6] 12.4%

COc1cc2c3c(c1)SC(C)C(=O)N3CCN2 (stereo unspecified)
inactive: [1] -7.85% | [2] -19.9% | [3] 2.55% | [4] 10.2% | [5] -3.5% | [6] 6.55%

O=c1cc(-c2ccccc2)nc(Sc2ccc([N+](=O)[O-])cc2[N+](=O)[O-])[nH]1
inactive: [1] 1.1% | [2] 0.2% | [3] -11.4% | [4] 2.7% | [5] 2.65% | [6] 8.25%

O=C(CCCCC(=O)Nc1ccc2[nH]c3ccccc3c(=O)c2c1)Nc1ccc2[nH]c3ccccc3c(=O)c2c1
inactive: [1] 0.35% | [2] 0.25% | [3] -3.1% | [4] -2.5% | [5] -3.45% | [6] 7.75%

C1CCc2nc3c(nc2C1)CCCC3
inactive: [1] 9.75% | [2] 1.6% | [3] 1.7% | [4] -9.65% | [5] -0.5% | [6] 7%

CC1CCC(NC2=NCCO2)C(C)C1 (stereo unspecified)
inactive: [1] -20.4% | [2] 0.4% | [3] -3.85% | [4] -29.4% | [5] -14.1% | [6] -3.35%

O=C(Nc1ccccc1Cl)Nc1ccccc1Br
inactive: [1] 16.8% | [2] 11.7% | [3] 14.7% | [4] 12.2% | [5] 6.8% | [6] -17.3%

Cc1ccccc1C(N)=O
inactive: [1] 23.7% | [2] 3.6% | [3] 11.2% | [4] -12.6% | [5] 12.8% | [6] 26.5%

CCSc1nc(COC(=O)NC)c(COC(=O)NC)n1C
inactive: [1] 4.9% | [2] -4.25% | [3] 8.25% | [4] -4.15% | [5] 10.7% | [6] 3.65%

O=S(CCO)c1ccc(Cl)cc1 (stereo unspecified)
inactive: [1] -26.1% | [2] -20.1% | [3] -21.2% | [4] -55.5% | [5] 2.75% | [6] -23.9%

CO[C@H]1CC2CC1C1C3=C(NC21)C1(O)C[C@H]2CN(CC3)C1C[C@@H]2C(C)CO (stereo partly specified)
inactive: [1] -3.6% | [2] 9.9% | [3] 2.75% | [4] -0.15% | [5] 1.45% | [6] -23.6%

CC1=NN(C(=O)c2ccccc2O)C(=O)/C1=C/c1cccc([N+](=O)[O-])c1
inactive: [1] 47.8% | [2] 26.9% | [3] 37.1% | [4] 28.1% | [5] 61.1% | [6] 33.8%

CCC1CCN(CC)CC1
inactive: [1] 3.1% | [2] -37.4% | [3] 3.2% | [4] 1.8% | [5] -19.6% | [6] -4.1%

COC(=O)/C=C/c1ccc2c(c1)CCCC2
inactive: [1] 18.1% | [2] 15.1% | [3] 10.6% | [4] -8.7% | [5] 22.2% | [6] 24.4%

O=C1c2ccc3ccccc3c2C(=O)c2ccc3ccccc3c21
inactive: [1] -20.6% | [2] -4.5% | [3] -3.65% | [4] -30.2% | [5] -12.3% | [6] -16.8%

Cn1nc(-c2cccc(N)c2)cc1Cl
inactive: [1] -17.6% | [2] -10.4% | [3] 3.75% | [4] -39.5% | [5] -15.6% | [6] 2.95%

C/C(CCC1CCCCC1)=N/Nc1ccc([N+](=O)[O-])cc1[N+](=O)[O-]
inactive: [1] 24% | [2] 8.9% | [3] 22.8% | [4] 16.5% | [5] 6.95% | [6] 5.55%

Cc1cccc(NC(=O)c2ccc(Cl)c(Cl)c2)c1
inactive: [1] 11.3% | [2] 13.7% | [3] -0.25% | [4] -65.6% | [5] 30.4% | [6] -8.65%

O=[N+]([O-])c1ccc2c(c1)C(=Nc1ccc(Cl)cc1)c1ccccc1-2
inactive: [1] -0.95% | [2] -8.6% | [3] -8% | [4] -32% | [5] 24.1% | [6] 5.45%

OCCN(CCO)c1ccc2c(c1)Cc1cc(Br)ccc1-2
inactive: [1] 1.25% | [2] 6% | [3] -4.35% | [4] -2.7% | [5] 22.5% | [6] 5.15%

CCN(CC)CCCC(C)Nc1nncc2ccccc12 (stereo unspecified)
inactive: [1] -19.2% | [2] -2.1% | [3] 2.55% | [4] -17.3% | [5] -1.3% | [6] -8.95%
